# Measured values as given in PubChem BioAssay (NCI).
# This is part of a sample that, as a whole, favours compounds with a hit. Of some 83,000 tested, about 20% had one in any assay.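 Percent growth is the endpoint: 0 to 100 indicates growth inhibition (40 means 60% inhibition), 0 means no net growth, and negative values indicate cell death.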 Values without a mark were called inactive. Activity calls are given as the source filed them. Rule for the calls: active = growth percent below 10; inactive = the rest.
# Key:
# Assay in all cases: NCI-60 one-dose screen, 48 h (100 = growth as untreated, 0 = no growth, -100 = all killed)
# [1] = system: DU-145 prostate; conditions: 10 µM unless noted
# [2] = system: K-562 leukemia; conditions: 10 µM unless noted
# [3] = system: MALME-3M melanoma; conditions: 10 µM unless noted
# [4] = system: MDA-MB-231 breast; conditions: 10 µM unless noted
# [5] = system: RXF 393 renal; conditions: 10 µM unless noted
# [6] = system: SF-268 CNS; conditions: 10 µM unless noted
# [7] = system: SF-295 CNS; conditions: 10 µM unless noted
# [8] = system: SF-539 CNS; conditions: 10 µM unless noted
# [9] = system: UACC-257 melanoma; conditions: 10 µM unless noted
# [10] = system: M14 melanoma; conditions: 10 µM unless noted
# [11] = system: HCT-15 colon; conditions: 10 µM unless noted
# [12] = system: HT29 colon; conditions: 10 µM unless noted
# [13] = system: SNB-75 CNS; conditions: 10 µM unless noted
# [14] = system: SNB-19 CNS; conditions: 10 µM unless noted
# [15] = system: U251 CNS; conditions: 10 µM unless noted
# [16] = system: PC-3 prostate; conditions: 10 µM unless noted
# [17] = system: SK-MEL-5 melanoma; conditions: 10 µM unless noted
# [18] = system: UACC-62 melanoma; conditions: 10 µM unless noted
# [19] = system: LOX IMVI melanoma; conditions: 10 µM
# [20] = system: SK-MEL-28 melanoma; conditions: 10 µM unless noted
Structure (SMILES),growth [1],growth [2],growth [3],growth [4],growth [5],growth [6],growth [7],growth [8],growth [9],growth [10],growth [11],growth [12],growth [13],growth [14],growth [15],growth [16],growth [17],growth [18],growth [19],growth [20]
Cc1cccc(-c2nc(Nc3ccc(C)c(S(N)(=O)=O)c3)c3ccccc3n2)c1,53.2%,7.2% (active),46.6%,10.9%,22.6%,50.9%,5.63% (active),9.73% (active),76.4%,31.4%,-19.4% (active),18%,91.5%,32.5%,29.4%,15.7%,29.5%,43%,-34.7% (active),38.9%
CCCS(=O)(=O)N1CCCC(C(=O)Nc2nc3ccc(NC(=O)c4ccc(F)c(OC)c4F)cc3s2)C1 (stereo not given),72.7%,27.6%,52.7%,62.9%,8.45% (active),56.9%,23%,47.2%,25.2%,56.7%,37.1%,54.2%,64.1%,63.7%,51.5%,37.3%,-41% (active),45.4%,37.6%,59.9%
O=[N+]([O-])c1ccc(/C=C/c2nc3ccccc3n3c(=S)[nH]nc23)cc1,88%,70.5%,101%,85.9%,78.7%,80.1%,125%,98.4%,94.8%,84.4%,82.1%,93.4%,102%,78.4%,76.2%,65.8%,61.8%,63.3%,91.3%,82.7%
C#CCOc1ccc(/C=N/Nc2nc(-c3cc4cc(OC)ccc4oc3=O)cs2)cc1OC,31.5%,34.7%,2.64% (active),44%,-88.8% (active),57.2%,41.2%,28.2%,54.7%,42.2%,60.5%,29.2%,102%,75.3%,38.5%,20.8%,39.2%,54.4%,22.8%,18.9%
CC1(C)CC[C@]2(C(=O)O)CC[C@]3(C)C(=CCC4[C@@]5(C)C[C@@H](O)[C@@H]6OC(c7ccco7)OC[C@@]6(C)C5CC[C@]43C)C2C1 (stereo not given in full),29.1%,21.2%,9.79% (active),59.7%,32.4%,31.9%,24.5%,21.9%,1.3% (active),23.3%,20.7%,21.3%,72.2%,28.4%,16.8%,20.8%,-33.2% (active),-7.05% (active),22.9%,24.9%
CCN(CC)c1ccc(/C=N/Nc2nc(-c3ccc(Br)cc3)cs2)c(O)c1,91.7%,4.62% (active),53.4%,95.9%,64.9%,99.7%,91.5%,52.3%,91.7%,54.5%,11.5%,56.3%,77.4%,107%,81.7%,85.2%,77.2%,77.4%,-57.5% (active),86.2%
O=C(COc1ccc2c(c1)CCCC(=O)N2)NCc1ccccc1,113%,43.4%,95.6%,82.4%,93.2%,97.5%,90.8%,87.3%,98%,83%,42%,103%,92.9%,89%,90.6%,94.9%,82%,86.5%,78.1%,90.4%
CN(C)c1nc(NCCNS(=O)(=O)c2ccc(C3=Nc4c(N)nc(N)nc4NC(c4ccc(Cl)cc4)C3)cc2)nc(Nc2ccc(F)cc2)n1 (stereo not given),64%,11.8%,14.6%,11.2%,20.1%,43.7%,48.5%,-51.1% (active),42.6%,11.6%,32%,-41.4% (active),53.2%,34.5%,27.5%,31.3%,-48.7% (active),25.6%,-56.4% (active),38.9%
Nc1nc(-c2ccccc2)c(N=Nc2ccc([N+](=O)[O-])cc2Cl)s1,95.4%,67.3%,108%,87.8%,109%,90.2%,92.1%,96.5%,61.6%,92.9%,68.1%,96.2%,85.7%,96.3%,82.5%,77.7%,42.5%,57.8%,98%,89.1%
COc1ccc(/C=N/NC(=O)Cn2nc(Cc3ccc(OC)cc3)c3onc(C)c3c2=O)cc1,64%,53.9%,50.8%,57.8%,2.21% (active),65.4%,48.2%,47.6%,77%,63.9%,70.2%,38.1%,26.9%,56.3%,54.6%,23.2%,91.6%,48.5%,10.6%,29.8%
O=C(Nc1ccccc1)N1CCN(c2cc(-c3cn(-c4ccccc4)nc3-c3cccc(O)c3)ccn2)CC1,95.3%,29.5%,84%,82.4%,90.8%,114%,54.8%,89.5%,97.4%,69.4%,21.4%,75.8%,101%,81.9%,63%,43%,40%,50.4%,69.1%,73.2%
COc1cc(-c2nc3ccc(C)cc3[nH]2)ccc1OCc1nnc(-c2ccc(Br)cc2)o1,58.3%,3.01% (active),45%,12.9%,25.2%,54.8%,-54.1% (active),-82.7% (active),-15.4% (active),31.2%,19.2%,-53.7% (active),85.7%,57.7%,5.13% (active),27.9%,20.2%,19.9%,77.1%,27.1%
Cc1nc(Nc2ccccn2)sc1C(=O)CC(SCC(=O)Nc1ccc(Cl)cc1)c1ccccc1F (stereo not given),-35.3% (active),11.8%,27.5%,-40.1% (active),1.73% (active),22.4%,2% (active),-58.4% (active),36.9%,1.45% (active),2.33% (active),-28.4% (active),16.5%,11%,-21.1% (active),43.2%,4.3% (active),-10.6% (active),-22.5% (active),24.1%
CN(C)c1nc(NCCNS(=O)(=O)c2ccc(C3=Nc4c(N)nc(N)nc4NC(c4ccccc4)C3)cc2)nc(Nc2ccc(F)cc2)n1 (stereo not given),58%,7.64% (active),36.6%,20.7%,13.4%,46.9%,42.6%,-7.62% (active),70.8%,49.4%,37.4%,18.3%,62.5%,56.6%,36.4%,26.5%,33.7%,55.9%,3.29% (active),60.2%
Cc1ccc(NC(=O)CN2CCN(c3ncnc4c3cnn4-c3ccccc3)CC2)cc1,92.5%,59.8%,90.8%,80.6%,86.7%,80.7%,116%,84.6%,92.8%,100%,50.3%,93.8%,103%,85.9%,86.5%,65.5%,77.6%,69.3%,23.3%,86.5%
